Screening results (PubChem)
A selection: hits, their analogues and other compounds. The true share with any hit is near 5.3%.
12-hLO inh – 12-hLO (ALOX12) enzyme inhibition; purified 12-hLO, xylenol orange hydroperoxide absorbance; Potency, µM (doses to about 57.1 µM), most hits filed as inhibitors; hit rate 0.12% among 150,000; note: nearly all actives have a fitted effect of over 55% in size
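Xylenol orange chromogenic assay: hydroperoxide from 12hLO oxidises Fe(II), giving red-shifted Fe(III)-XO absorbance. Conditions: 150 nM enzyme, 40 uM arachidonic acid, 25 mM Hepes pH 7.0, 0.01% Triton X-100, 30 min, room temperature.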
ALOX15B inhib – inhibitors of human 15-lipoxygenase 2 (ALOX15B); AID 881; purified 15hLO-2, xylenol orange hydroperoxide absorbance; Potency, µM (titrated, usually from 57.1 µM), hits mostly inhibitors; O15296; hit rate 0.56% among 110,000; note: nearly all actives have a fitted effect of over 60% in size
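Enzyme 50 nM, AA 45 uM, 25 mM Hepes pH 7.5 + 0.01% Triton X-100; cpd preinc 15 min RT, rxn 90 min RT; stop/detect with 200 uM XO + 300 uM Fe(II) in 50 mM H2SO4, 30 min; A573/A405.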
PNC inhibitor – blocks assembly of the perinucleolar compartment. activity change (PNC), negative = inhibition, % at 10 µM. hit rate 3.1% among 140,000. PC3M PTB-GFP, PNC prevalence imaging, 16 h; stronger effect = lower value;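 active = readout at or below -70, meaning at least 70% loss of cells showing the perinucleolar compartment, a nuclear body marking cancer cells; inconclusive = readout between -30 and a set limit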
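PC3M cells stably expressing PTB-GFP, 750–1000 cells/well, treated 16 h at 37 °C with compound (23 nl of library stock), in duplicate. After paraformaldehyde fixation and Hoechst stain, imaged at 20x; PNC prevalence scored by image analysis.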
IMPase Li inh – membrane-permeable IMPase blocker, potentiated with lithium; Potency, µM (top dose mostly 59.4 µM), hits mostly inhibitors; hit rate 0.35% among 210,000; CHO-M1 cells, IP1 TR-FRET (IP-One), carbachol + lithium;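 note: IP1 builds up when IMPase is blocked and the TR-FRET signal falls; nearly all actives have a fitted effect of over 50% in size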
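CHO cells stably expressing M1 receptor (2000/well, cultured 16–30 h) treated 30 min at 37C with compound plus low lithium. Cytosolic IP1 by TR-FRET (665/620 ratio and 620 channel) after 10 min lysis; AC50 by Hill fit.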
HPGD inh – HPGD (human) dehydrogenase inhibition; P15428; purified HPGD, NADH fluorescence kinetic, PGE2 substrate; Potency, µM, actives largely listed as inhibitors; hit rate 4.3% among 150,000; active = well fitted inhibition curve with a large enough effect, not every such curve was filed as active; inconclusive = small, poorly fitted or top-dose-only effect, or another doubt; inactive = no such curve, though single readings can be large or run the other way
Target sequence (P15428 whole entry, looked up): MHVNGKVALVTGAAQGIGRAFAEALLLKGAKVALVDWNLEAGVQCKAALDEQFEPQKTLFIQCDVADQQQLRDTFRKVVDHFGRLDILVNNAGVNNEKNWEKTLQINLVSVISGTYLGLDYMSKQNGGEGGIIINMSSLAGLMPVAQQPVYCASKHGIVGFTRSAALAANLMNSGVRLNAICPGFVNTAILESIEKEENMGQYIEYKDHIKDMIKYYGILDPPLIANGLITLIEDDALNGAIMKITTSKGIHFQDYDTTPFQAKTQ
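NADH formation kinetics: reaction with 30 uM PGE2 and 1 mM NAD+ (final), 20 nM enzyme, Tris-HCl pH 8 with Tween 20, after 15 min compound preincubation at room temperature. Fluorescence change, last versus first of five reads.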
IMPase inh – IMPase inhibition in cells; inhibition (IP1 accumulation), % at 46.1 µM; AID 901; 120,000 tested, under 10 active; CHO-M1 cells, IP1 accumulation, HTRF TR-FRET ratio; P97697; active = well fitted curve in the direction sought with a large enough effect in the signal ratio, not every such curve was filed as active; inconclusive = small, poorly fitted or top-dose-only effect, or a change in a side signal; inactive = no such curve, though single readings can be large or run the other way; the % refers to the signal ratio;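 note: cells stimulated with carbachol in lithium chloride buffer; higher means more IMPase inhibition seen as more IP1 and lower FRET ratio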
Target sequence (P97697 whole entry, looked up): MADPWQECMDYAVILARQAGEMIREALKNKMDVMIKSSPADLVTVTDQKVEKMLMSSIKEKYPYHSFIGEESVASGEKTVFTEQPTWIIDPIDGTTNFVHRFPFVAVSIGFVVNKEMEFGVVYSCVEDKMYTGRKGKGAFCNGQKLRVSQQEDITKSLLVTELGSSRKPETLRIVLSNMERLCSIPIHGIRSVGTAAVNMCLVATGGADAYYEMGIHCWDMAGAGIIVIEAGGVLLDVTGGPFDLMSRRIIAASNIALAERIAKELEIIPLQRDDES
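In this qHTS, compounds (final up to 46 uM) act on CHO-M1 cells that are then activated through the M1 receptor with carbachol, in pH 7.4 buffer containing 50 mM LiCl, for 30 min. IP1 accumulation is quantified by the IP-One immunoassay.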
Of the large screens only hits and unclear results are named; the others gave an inactive call. Unless noted, calls come from the whole dose curve; as a rule, active = well fitted curve in the direction sought with a large enough effect; inconclusive = small, poorly fitted or top-dose-only effect, or another doubt; inactive = no such curve, though single readings can be large; an effect the other way counts as inactive or inconclusive.

Clc1ccc(-c2nc(N3CCCCC3)nc3ccccc23)cc1	PNC inhibitor -100 (no result: ALOX15B inhib)
COc1ccc(-c2csc(NC(=O)CN3C(=O)CCC3=O)n2)cc1OC	HPGD inh 28µM (no result: ALOX15B inhib)
COc1ccc(CNC(=O)c2ccc(N3CCOCC3)c([N+](=O)[O-])c2)cc1	none (no result: 12-hLO inh, ALOX15B inhib, PNC inhibitor, HPGD inh, IMPase inh)
O=[N+]([O-])c1ccc(Cl)c(/C=N/N2CCN(Cc3ccccc3Cl)CC2)c1	PNC inhibitor inconclusive
Cc1ccc(-n2c(N)c(C(N)=O)sc2=S)cc1	HPGD inh 7.94µM
COC(=O)c1ccccc1NC1=C/C(=N\S(=O)(=O)c2cccs2)c2ccccc2C1=O	HPGD inh inconclusive
O=C(O)c1ccccc1NS(=O)(=O)c1ccccc1F	none (no result: ALOX15B inhib, PNC inhibitor, IMPase Li inh, IMPase inh)
O=C(CCl)Nc1ccccc1Sc1ccc(Cl)cc1	none
COC(=O)CC1C(C)(C)C(OC(C)=O)C2CC3C4CC(=O)OC(c5ccoc5)[C@]4(C)CCC3[C@@]1(C)C2=O (some centres not stated)	none (no result: PNC inhibitor, IMPase inh)
Cc1nn(-c2ccc(F)cc2)c(Cl)c1/C=C1\C(=O)Nc2ccccc21	none (no result: ALOX15B inhib, IMPase inh)
Cc1nc2sccn2c(=O)c1S(=O)(=O)Nc1cccc(Cl)c1C	none (no result: 12-hLO inh, ALOX15B inhib, PNC inhibitor, IMPase Li inh, HPGD inh)
COC(=O)C1(Cc2ccccc2)C=C2C(=C(c3ccccc3)C(=O)C2C)CN1 (configuration not stated)	ALOX15B inhib inconclusive, HPGD inh 10µM (no result: PNC inhibitor, IMPase inh)
O=C1C(Nc2ccccc2)=C/C(=N/S(=O)(=O)c2cccs2)c2ccccc21	PNC inhibitor -81 (no result: ALOX15B inhib, IMPase inh)
COc1ccc(OCc2ccc(C(=O)N3CCOCC3)cc2)cc1	HPGD inh 7.9µM (no result: ALOX15B inhib)
CCc1ccc(OCC(=O)Nc2ccc(-c3nc4ncccc4o3)cc2)cc1	none (no result: 12-hLO inh, ALOX15B inhib, PNC inhibitor, IMPase Li inh, HPGD inh)
O=C(Nc1ccccc1N1CCCCC1)c1ccc(-c2ccc(Cl)cc2)o1	PNC inhibitor -82, HPGD inh inconclusive (no result: ALOX15B inhib, IMPase inh)
O=C(Cc1ccc(Cl)cc1)Nc1ccc(SC(F)F)cc1	none (no result: ALOX15B inhib, IMPase inh)
CCC(C)NC(=O)C1CCC(=O)N(c2cc(OC)c(OC)c(OC)c2)C1c1ccc(OC)cc1 (configuration not stated)	PNC inhibitor -100.0, IMPase inh inconclusive (no result: ALOX15B inhib)
Cc1cc(NC(=O)c2ccccc2[N+](=O)[O-])ccc1Br	none (no result: 12-hLO inh, ALOX15B inhib, PNC inhibitor, HPGD inh, IMPase inh)
CC(=O)Nc1ccc(NC(=O)c2ccc(-n3c(C)ccc3C)cc2)cc1	PNC inhibitor inconclusive, HPGD inh 25µM (no result: ALOX15B inhib)
CC(CCc1ccccc1)NC(=O)c1ccc(NC(=O)c2cccc(Br)c2)cc1 (configuration not stated)	PNC inhibitor -113 (no result: ALOX15B inhib, IMPase inh)
O=C(Cn1cnc2c(nnn2Cc2ccc(Cl)cc2)c1=O)OCc1ccccc1	HPGD inh 13µM (no result: ALOX15B inhib)
Fc1ccccc1CN1CCCN(C(=S)Nc2cccc(Cl)c2)C1	none (no result: 12-hLO inh, ALOX15B inhib, PNC inhibitor, HPGD inh, IMPase inh)
Cc1cc(S(=O)(=O)NCC(C)C)ccc1OCC(=O)NCC1CCCO1 (configuration not stated)	PNC inhibitor inconclusive (no result: ALOX15B inhib, IMPase inh)
COc1ccccc1CNC(=O)CCn1c(=O)[nH]c2ccsc2c1=O	PNC inhibitor -100 (no result: ALOX15B inhib)
CC1(C)C=Cc2cc3ccc(=O)oc3cc2O1	none (no result: PNC inhibitor, IMPase inh)
CCCCNC(=O)CSc1nnc(-c2c[nH]c3ccccc23)n1CC1CCCO1 (configuration not stated)	none
CCN1CCN(S(=O)(=O)Cc2ccccc2)CC1	none
Cc1ccc(Sc2ccc(NC(=O)CCl)cc2)c(C)c1	HPGD inh 11µM (no result: ALOX15B inhib, IMPase inh)
Clc1cc2c(c(Cn3cnc4ccccc43)c1)OCOC2	PNC inhibitor -100 (no result: ALOX15B inhib)
Cc1sc2nc(CN(C(=O)c3cccs3)C3CCCC3)[nH]c(=O)c2c1C	IMPase inh inconclusive
O=C(Cc1ccc(F)cc1)N/N=C/c1ccccn1	PNC inhibitor -113 (no result: ALOX15B inhib, IMPase inh)
CNC1=C(Cl)C(=O)c2ccncc2C1=O	none (no result: PNC inhibitor, IMPase inh)
O=c1cc(CSc2nnc(-c3ccccc3)o2)c2ccccc2[nH]1	HPGD inh 7.94µM (no result: ALOX15B inhib)
O=C(CSc1ncn(-c2ccccc2)n1)Nc1nc(-c2ccccc2)cs1	PNC inhibitor inconclusive (no result: ALOX15B inhib, IMPase inh)
c1ccc(-c2nnc3sc(-c4csc5c4CCCC5)nn23)cc1	HPGD inh 11µM
O=C(NCc1ccc(Cl)cc1)c1cnn2ccccc12	none
CCOC(=O)N1CCN(c2c(-c3ccc(C)cc3)c(=O)c2=O)CC1	PNC inhibitor -100 (no result: ALOX15B inhib)
COc1ccc2cc3cc(C(=O)Nc4ccc5c(c4)OCCO5)oc3nc2c1	none
Cc1nnc(N(C)C(=O)Cc2ccc3c(c2)OCO3)s1	PNC inhibitor -100 (no result: ALOX15B inhib)
Cc1occc1C(=O)NC(C)C(C)(C)C (configuration not stated)	HPGD inh 32µM, IMPase inh inconclusive
CCn1cc(C(=O)O)c(=O)c2cc(F)c(N3CCNC(C)C3)c(F)c21 (configuration not stated)	HPGD inh inconclusive (no result: PNC inhibitor, IMPase inh)
CC(NC(=O)/C(C#N)=C/c1cn[nH]c1-c1ccccc1)c1ccccc1 (configuration not stated)	HPGD inh 14µM
COc1ccc(C2C(C(=O)N3CCN(c4ccccc4)CC3)c3ccccc3C(=O)N2C)cc1 (configuration not stated)	PNC inhibitor -100.0 (no result: ALOX15B inhib)
